Laboratory results taken from the supplement of paper PMC3334620.
Over roughly 33,000 sequences, “E-score (-0.5 to 0.5)” has its median near -0.0059; the highest 2% begin near 0.26. The sample holds the highest values, similar sequences and a random draw of the others, so the mix is not that of the screen.

What follows are sequences tested against T1, Cin5 (UniProt P40917) (assay: PBM E-score (8-mer binding enrichment) (E-score (-0.5 to 0.5)); higher = stronger / more preferred TF binding). Details: protein concentration: 100 nM; construct: GST-full length.
T1 sequence: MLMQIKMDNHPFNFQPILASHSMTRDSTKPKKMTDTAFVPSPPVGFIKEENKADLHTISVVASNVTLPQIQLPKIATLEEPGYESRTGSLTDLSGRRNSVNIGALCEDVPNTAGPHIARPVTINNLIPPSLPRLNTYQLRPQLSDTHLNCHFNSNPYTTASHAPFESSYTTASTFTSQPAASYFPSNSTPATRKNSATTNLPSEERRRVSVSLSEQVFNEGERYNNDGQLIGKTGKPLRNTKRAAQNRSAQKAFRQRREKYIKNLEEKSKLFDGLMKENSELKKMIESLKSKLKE
Description: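 Universal 'all 10-mer' protein binding microarrays (Agilent AMADID 015681) probed with GST-tagged S. cerevisiae TFs (full-length or DBD) made by in vitro transcription/translation (PURExpress), about 100-200 nM. Bound TF was detected with fluorescent anti-GST. Each ungapped 8-mer (which stands for itself and its reverse complement) is scored by the PBM enrichment score (E-score), a modified Wilcoxon-Mann-Whitney statistic from -0.5 to +0.5, computed with the Universal PBM Analysis Suite. Scale: above 0.35 generally sequence-specific binding.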

Sequence | PBM E-score
TAATGTGA | 0.292
ATTAGCTA | 0.3
ACATAACC | 0.235
ATTTCTCA | 0.0803
ACGTCATC | 0.259
AGAAGGTG | 0.0112
GTGTGATA | 0.2
CCAGATTA | 0.225
GCTTACGA | 0.414
GTTTAATA | 0.143
CGGGGCAC | -0.242
TATCAACA | 0.108
AACATTAT | 0.261
AGGACCCG | -0.169
AATGCGGG | 0.273
CATGGCGA | -0.0534
GTGCTAAA | 0.00722
AATTAGAT | 0.294
GCAAGCAA | 0.00274
GACGTCCC | -0.0301
GATAATAA | 0.199
CTTATCTA | 0.276
CTCTACAC | -0.0485
CAAGGGTG | -0.166
ATAACATA | 0.26

Sequence | PBM E-score
TCGTGGAA | 0.263
CCGCGGAG | 0.0845
AGGATCGC | -0.0224
AATGCAAG | 0.00342
AGTACGTG | -0.096
ATGACGTG | 0.191
CTCACGCC | -0.0928
CACGCGAA | -0.0826
ACTCGCGA | 0.214
CTTACCTC | -0.0461
ATATATAT | 0.146
CTGTAATA | 0.105
CAATCCCG | 0.259
AATAAATA | 0.293
CCGCTTAC | 0.334
CAGACGAC | -0.168
CTAATACA | 0.161
CCATTGAG | 0.00119
CTTACGTC | 0.196
TCTTCCCA | -0.177
CCTATCTC | 0.0294
CTTCGTAA | 0.0958
AATATAGG | 0.317
CTTAGGTA | 0.337
CTTGTTAC | -0.0236

Sequence | PBM E-score
GGCTGTCA | -0.21
GAGTAATA | 0.26
ATGTAAGC | 0.431
AACTATAC | 0.0815
ACGGTGGA | -0.285
ATTTATAA | 0.299
GAACGGAA | 0.176
ATTATCAA | 0.274
AACCCGAC | 0.0291
GCCCACCC | 0.191
ACAGGGAT | 0.0409
GTACTCGA | 0.0237
CTAATCTA | 0.00395
CCATAATC | 0.245
ATTACAAG | 0.131
GTGATCGA | 0.273
ATGATAAC | 0.262
ATATTTGC | 0.209
TATGTCGA | 0.0777
GAGGTGCA | -0.0183
ACGAGCCC | -0.0676
GCTATTAC | 0.0669
AATGGCAC | 0.00736
CTGATGTC | 0.184
TGACTTAA | 0.268

Sequence | PBM E-score
AAAGACGA | 0.036
CTTACCTA | 0.32
ACGAATTA | 0.0396
ACCGGGAC | -0.0537
AAGAAGAA | 0.0684
AATTTAGG | 0.168
ACAATACT | 0.237
AATTAGTG | 0.188
GCTTGAAA | 0.0153
ATTTACGC | 0.0814
ACCCACAT | 0.0905
AGTATATA | 0.346
AAGGGGAG | -0.252
AATACTAT | 0.214
CGGGCGTA | -0.132
AGAAGGGC | -0.254
CCCTGGTA | -0.196
CCGAAAGC | -0.328
CCCCATAA | 0.00568
CCACGCAG | -0.0201
GGCTGCAA | -0.0216
GGGATTAC | 0.264
GGTAGCAC | -0.152
CTCGTAAG | 0.304
CTATAAGA | 0.0762

Sequence | PBM E-score
AGAACAAA | 0.194
CTATTGAG | 0.144
AACGATAG | 0.0137
CAATTATA | 0.126
AGGTAAGG | 0.0286
AGCCAGTA | -0.0197
AAAGCTGA | -0.056
CAAATGAA | -0.0217
CTCTAAGC | 0.0569
ACACTCAC | 0.066
CGGACTTC | -0.131
AAGCAACA | 0.162
GAATCCTA | 0.0175
ACTATTCG | 0.224
CGAAGACA | -0.0454
GGAATTGA | 0.199
ATGTAATA | 0.361
AATACGTG | -0.0461
GAGAACAC | 0.047
ATCGGAAA | 0.0538
CGTAGAGC | -0.0105
CCTGCGTA | -0.115
CTGATTTA | 0.0451
AGTTCTAC | -0.141
AACGATCG | 0.0832

Sequence | PBM E-score
AGGCTAAT | 0.0863
ATATGAAA | 0.259
ATGCTTTC | 0.155
AAATTATC | 0.278
GCTGGGCA | -0.142
ATGATATA | 0.166
ACAGCCAG | -0.0281
CTACGAGC | -0.108
ATATCGCG | 0.301
CATTTTAC | 0.263
CAATATAA | 0.295
ACAACATA | 0.268
GGGATTAA | 0.23
GATTCTTA | 0.213
GCATGATA | 0.168
AGAATATA | 0.105
CGATTACA | 0.177
ACCGTAAT | 0.223
ATTCCACC | 0.15
CCAGCGAG | -0.0473
ACTATCTA | 0.148
CCATCACG | -0.0302
GAACTCCA | 0.0209
ACTTTTAA | 0.0259
GGACACCC | -0.226

Sequence | PBM E-score
CCTCACGC | 0.0561
AATATTAA | 0.304
TGTATAAA | 0.114
GTAAAAGA | 0.0603
CCGTGTAC | 0.102
CGTAATCC | 0.383
AAAGATTA | 0.249
ATCCCGCC | 0.0426
ACGATTAG | 0.158
AAACTAGA | -0.116
AACAAGAT | 0.146
CCGAATTA | 0.0794
AGACGTCA | -0.00622
CAGACAAC | 0.0843
GTATAAAC | 0.26
ATAAAGTA | 0.264
CTACAAAA | 0.111
GAATAAAA | 0.0288
CCGGAACA | 0.145
CGCAGCGC | -0.138
CATGATAG | 0.0148
AGGTCCTC | -0.134
AATATGAA | 0.258
ATCCTCTG | 0.0169
CAGACTAG | -0.237

Sequence | PBM E-score
CGTTGGGC | -0.0408
GTAATTAC | 0.175
ACATTCAC | 0.093
CCGAATGA | -0.0132
GTATTCGA | -0.0476
GATTATCC | 0.0776
AACAAAAA | 0.209
ACCGCGCA | 0.151
CGCCTCTC | -0.34
GAAATATA | 0.287
GTTGATTA | 0.268
TTCTCAAA | 0.15
AGAATGAC | 0.0989
AGAGCGCA | -0.168
CGTATTAC | 0.214
ACGATTGC | 0.153
GAGTGCGA | -0.11
ATTTTACG | 0.271
CGGATTAC | 0.122
ATGATTAA | 0.256
GTCAGCGA | -0.0481
AAAGATAC | 0.186
GGCTCCAA | -0.169
GTTACCTA | 0.131
AATTACAC | 0.0804

Sequence | PBM E-score
GTGCAAGA | 0.0774
CTAATTTA | 0.158
AAGAGTTA | -0.0309
TATAGTGA | -0.0129
TAACAATA | 0.273
AGTGCTTA | 0.199
AATATAAT | 0.177
CCTTCTGC | -0.126
GTGTAATA | 0.193
AAGTAATT | 0.181
GTATGATA | 0.275
CCGATTAC | 0.23
GTAATCCA | 0.281
ACCAATAG | -0.123
CGATTACG | 0.389
AACATAAC | 0.223
AATGTCAA | 0.176
ATAACATG | 0.0972
CGGCACCG | 0.00123
